Experimental data from PubChem BioAssay (NCATS).
Results filed as inconclusive are left out. Unmarked numbers belong to inactive results. Activity calls are given as the source filed them. Calls come from the whole dose curve; as a rule, active = well fitted cell-killing curve with a large enough effect; inconclusive = small, poorly fitted or top-dose-only effect, or effect the other way; inactive = flat fitted curve, though single readings scatter.

tested on: CASKI; experiment: Primary qHTS to identify gynecologic anti-cancer compounds using libraries of approved drugs and bioactive compounds (AID 1345084); conditions: Gynecologic cancer cell panel viability, ATPlite luminescence, 48 h; series mostly up to 57.5 µM; activity change, negative = cytotoxicity: at the top concentration; note: nearly all actives have a fitted effect of over 55% in size
In short: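 Cells, 1,000 per well, plated 16 h, then exposed 48 h at 37 C to compounds. Viability by ATPlite luminescence after 15 min at room temperature.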
% is set by controls: 0 for no effect and ±100 for the full control effect; potency is the fitted concentration of half-maximal effect.

SMILES | activity change, negative = cytotoxicity | Potency
CN[C@@H]1[C@@H](O)[C@@H](O[C@@H]2[C@@H](O)[C@H](O[C@H]3O[C@@H]([C@@H](C)NC)CC[C@H]3N)[C@@H](N)C[C@H]2N)OC[C@]1(C)O | 5.74% | –
C[N+]1(C)[C@@H]2CC[C@H]1CC(OC(=O)C(O)c1ccccc1)C2 (stereo partly drawn) | 12.5% | –
CCNC(=O)[C@@H]1CCCN1C(=O)[C@H](CCCN=C(N)N)NC(=O)[C@H](CC(C)C)NC(=O)[C@@H](CC(C)C)NC(=O)[C@H](Cc1ccc(O)cc1)NC(=O)[C@H](CO)NC(=O)[C@H](Cc1c[nH]c2ccccc12)NC(=O)[C@H](Cc1cnc[nH]1)NC(=O)[C@@H]1CCC(=O)N1 | 4.93% [at 25.3 µM] | –
CC(CCC1(O)OC2CC3C4CC=C5CC(O[C@@H]6O[C@H](CO)[C@@H](O[C@@H]7O[C@H](CO)[C@@H](O)[C@H](O)[C@H]7O)[C@H](O)[C@H]6O[C@@H]6O[C@@H](C)[C@H](O)[C@@H](O)[C@H]6O)CCC5(C)C4CCC3(C)C2C1C)CO[C@@H]1O[C@H](CO)[C@@H](O)[C@H](O)[C@H]1O (stereo partly drawn) | 1.26% [at 11.6 µM] | –
CN([C@H]1c2cc(OCCCC(F)(F)F)ccc2OC(C)(C)[C@@H]1O)S(C)(=O)=O | 0.967% | –
CC1(CO)CCCC2(C)C1C(OC(=O)c1ccccc1)C=C1C(=O)OCC12O (stereo not drawn) | -27.2% [at 38.5 µM] | –
Cn1c(NC[C@@H](N)Cc2ccccc2)nc(-c2ccncc2)c(-c2ccc3ccccc3c2)c1=O | -5.03% | –
CCCCC(=O)N(Cc1ccc(-c2ccccc2-c2nn[nH]n2)cc1)C(C(=O)O)C(C)C (stereo not drawn) | 4.29% | –
Nc1nc(NCC2CCC(CNS(=O)(=O)c3cccc4ccccc34)CC2)nc2ccccc12 (stereo not drawn) | -25.9% | –
COc1ccc(NS(=O)(=O)c2sc3ccc(Cl)cc3c2C)cc1N1CCNCC1 | -3.05% | –
CCCCc1nc(Cl)c(CO)n1Cc1ccc(-c2ccccc2-c2nnn[nH]2)cc1 | 10.8% | –
CCC(=O)c1cc(-c2ccc(Cl)cc2)n(-c2ccc(S(N)(=O)=O)cc2)c1C | -4.41% | –
Cc1nnsc1C(=O)Nc1ccc(-n2nc(C(F)(F)F)cc2C(F)(F)F)cc1 | 15% | –
Cc1cc(C)c(NC(=O)N(Cc2ccc3c(c2)Cc2ccccc2-3)C2CCCCCC2)c(C)c1 | -12.3% | –
Fc1ccccc1CNCc1ccc(-c2ccnc3[nH]ccc23)cc1 | 0.287% | –
CN(Cc1ccc(C(=O)O)cc1)c1ccc(OCc2c(-c3c(Cl)cccc3Cl)noc2C2CC2)nc1C(F)(F)F | 14.3% | –
Cc1nc(C)c2c(n1)N(Cc1ccc(-c3ccccc3-c3nn[nH]n3)cc1)C(=O)CC2 | 18.4% | –

SMILES | activity change, negative = cytotoxicity | Potency
N#C[C@@H]1C[C@@H]2C[C@@H]2N1C(=O)[C@@H](N)C12CC3CC(CC(O)(C3)C1)C2 | -0.374% | –
CS(=O)(=O)c1ccc(-c2cn3ccccc3n2)cc1 | – | 6.31 µM (active)
CCCCOc1ccc(-c2cncc(C(=O)NCc3cccnc3N3CCOCC3)c2)cc1Cl | -4.69% | –
C=CC(=O)N1CCN(C(=O)c2cc(-c3cc(Cl)ccc3Cl)c(Cl)cc2OC)CC1 | -9.92% | –
CC[C@H]1OC(=O)[C@H](C)[C@@H](O[C@H]2C[C@@](C)(OC)[C@@H](O)[C@H](C)O2)[C@H](C)[C@@H](O[C@@H]2O[C@H](C)C[C@H](N(C)C)[C@H]2O)[C@](C)(O)C[C@@H](C)/C(=N/OCOCCOC)[C@H](C)[C@@H](O)[C@]1(C)O | -0.128% | –
C[C@@H](O[C@H]1OCCN(Cc2n[nH]nc2CN(C)C)[C@H]1c1ccc(F)cc1)c1cc(C(F)(F)F)cc(C(F)(F)F)c1 | -4.24% | –
Cc1cc(CN)cc(C)c1NC(=O)c1ccc(-c2cc(Cl)ccc2Cl)o1 | -30.6% | –
CCCCc1nc(C)c(CC(=S)N(C)C)c(=O)n1Cc1ccc(-c2ccccc2-c2nn[nH]n2)cc1 | 11.2% | –
CC(=O)N1CCN([C@H]2CCN(C(=O)N(C)[C@H](C)c3cc(C(F)(F)F)cc(C(F)(F)F)c3)[C@@H](c3ccc(F)cc3C)C2)CC1 | -2.56% | –
CC1(C)SC2C(NC(=O)[C@H](C(=O)O)c3ccsc3)C(=O)N2C1C(=O)O (stereo partly drawn) | 22.5% | –
COc1c(N2CC3CCCNC3C2)c(F)cc2c(=O)c(C(=O)O)cn(C3CC3)c12 (stereo not drawn) | 12.2% | –
CO[C@@H]1[C@@H](O[C@H]2O[C@@H](C)[C@H](O[C@@H]3C[C@](C)(O)[C@H](O)[C@@H](C)O3)[C@@H](N(C)C)[C@@H]2O)[C@@H](CC=O)C[C@@H](C)[C@@H](O[C@H]2CC[C@H](N(C)C)[C@H](C)O2)/C=C/C=C/C[C@@H](C)OC(=O)C[C@H]1O | -2.24% | –
CC1OC2O[C@H]3[C@@H](OCC(O)[C@H]3O)OC(=O)C34CCC(C)(C)CC3C3=CCC5C6(C)CC(O)C(OC7OC(CO)C(O)C(O)C7O[C@@H]7OC[C@H](OC(=O)CC(C)(O)CC(=O)OC1C(OC1OCC(O)C(O)C1O)C2O)[C@@H](O)[C@H]7O)C(C)(CO)C6CCC5(C)C3(C)CC4 (stereo partly drawn) | -5.07% [at 25.3 µM] | –
COCCNCc1ccc(-c2cc3nccc(Oc4ccc(NC(=S)NC(=O)Cc5ccc(F)cc5)cc4F)c3s2)nc1 | -27.2% | –
Cc1cc(CS(=O)(=O)c2ccccc2)cc(OCc2ccc(CN3CCC[C@@H]3CO)cc2)c1 | -25.7% | –
Cc1ccn(-c2cc(Cl)ccc2[C@@H](Oc2cc(-c3ccc(C[C@H](N)C(=O)O)cc3)nc(N)n2)C(F)(F)F)n1 | -1.85% | –
